The whole screen tested about 5,500 compounds, of which about 2,000 (36%) were called active. Roughly 18% stayed inconclusive and do not appear here. Rule as the data show it: active = normalized growth mostly below about 0.91 (no sharp cut-off); inconclusive = no clear call, values can overlap the other calls; inactive = mostly above about 0.92. This is one part of the list.
Assay: chemical genetic growth profiling, strain panel (AID 1159580);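 also: tested at 20 µM; growth read once vehicle control cultures reached saturation at 30 °C; 1 = growth at the plate median or of vehicle wells; lower values mean less growth of the strain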
Settings: growth OD

Measured: normalized growth

CC(=O)NO
inactive: S. cerevisiae deletion strains, locus YJL187C, strain SWE1, active compounds read low 0.992 | S. cerevisiae deletion strains, locus YJR043C, strain POL32, active compounds read low 1.07 | S. cerevisiae deletion strains, locus YJR066W, strain TOR1, active compounds read low 0.993 | S. cerevisiae deletion strains, locus YKL009W, strain mrt4, active compounds read low 0.989 | S. cerevisiae deletion strains, locus YKL068W, active compounds read low 0.995 | S. cerevisiae deletion strains, locus YKL085W, strain MDH1 (second series), active compounds read low 0.994 | S. cerevisiae deletion strains, locus YKL085W, strain MDH1, active compounds read low 0.994 | S. cerevisiae deletion strains, locus YKL160W, strain elf1, active compounds read low 0.961 | S. cerevisiae deletion strains, locus YKL190W, strain CNB1, active compounds read low 1 | S. cerevisiae deletion strains, locus YKR001C, strain vps1, active compounds read low 1.02 | S. cerevisiae deletion strains, locus YKR026C, strain gcn3, active compounds read low 0.98 | S. cerevisiae deletion strains, locus YKR091W, strain srl3, active compounds read low 0.985 | S. cerevisiae deletion strains, locus YLL001W, strain dnm1, active compounds read low 0.922 | S. cerevisiae deletion strains, locus YLL026W, active compounds read low 0.988 | S. cerevisiae deletion strains, locus YLL041C, strain sdh2, active compounds read low 0.988 | S. cerevisiae deletion strains, locus YLR027C, strain aat2, active compounds read low 0.981 | S. cerevisiae deletion strains, locus YLR039C, strain RIC1, active compounds read low 0.711 | S. cerevisiae deletion strains, locus YLR058C, strain SHM2, active compounds read low 0.988 | S. cerevisiae deletion strains, locus YLR102C, strain apc9, active compounds read low 0.996 | S. cerevisiae deletion strains, locus YLR113W, strain HOG1, active compounds read low 0.973 | S. cerevisiae deletion strains, locus YLR221C, strain rsa3, active compounds read low 0.922 | S. cerevisiae deletion strains, locus YLR258W, strain gsy2, active compounds read low 0.964 | S. cerevisiae deletion strains, locus YLR262C, strain YPT6 (second series), active compounds read low 0.986 | S. cerevisiae deletion strains, locus YLR262C, strain YPT6, active compounds read low 0.746 | S. cerevisiae deletion strains, locus YLR268W, strain sec22, active compounds read low 0.965 | S. cerevisiae deletion strains, locus YLR320W, strain mms22, active compounds read low 0.892 | S. cerevisiae deletion strains, locus YLR330W, strain CHS5, active compounds read low 0.996 | S. cerevisiae deletion strains, locus YLR342W, strain FKS1 (second series), active compounds read low 0.901 | S. cerevisiae deletion strains, locus YLR342W, strain FKS1, active compounds read low 0.98 | S. cerevisiae deletion strains, locus YLR357W, strain rsc2, active compounds read low 0.971 | S. cerevisiae deletion strains, locus YLR370C, strain arc18, active compounds read low 0.949 | S. cerevisiae deletion strains, locus YLR371W, strain rom2, active compounds read low 0.987 | S. cerevisiae deletion strains, locus YLR384C, strain iki3, active compounds read low 0.983 | S. cerevisiae deletion strains, locus YLR418C, strain cdc73, active compounds read low 0.851 | S. cerevisiae deletion strains, locus YML016C, strain PPZ1, active compounds read low 0.993 | S. cerevisiae deletion strains, locus YML032C, strain rad52, active compounds read low 0.951 | S. cerevisiae deletion strains, locus YML120C, strain ndi1, active compounds read low 0.948 | S. cerevisiae deletion strains, locus YML124C, strain tub3, active compounds read low 0.995 | S. cerevisiae deletion strains, locus YMR058W, strain fet3, active compounds read low 0.988 | S. cerevisiae deletion strains, locus YMR078C, strain ctf18, active compounds read low 0.991 | S. cerevisiae deletion strains, locus YMR125W, strain sto1, active compounds read low 0.963 | S. cerevisiae deletion strains, locus YMR129W, active compounds read low 0.99 | S. cerevisiae deletion strains, locus YMR205C, strain PFK2, active compounds read low 0.951 | S. cerevisiae deletion strains, locus YMR223W, strain ubp8, active compounds read low 0.968 | S. cerevisiae deletion strains, locus YMR231W, strain pep5, active compounds read low 0.987 | S. cerevisiae deletion strains, locus YMR307W, strain GAS1, active compounds read low 1.17 | S. cerevisiae deletion strains, locus YNL067W, strain RPL9B, active compounds read low 0.949 | S. cerevisiae deletion strains, locus YNL071W, strain lat1, active compounds read low 0.976 | S. cerevisiae deletion strains, locus YNL183C, strain NPR1, active compounds read low 0.968 | S. cerevisiae deletion strains, locus YNL209W, strain ssb2, active compounds read low 0.985 | S. cerevisiae deletion strains, locus YNL233W, strain BNI4, active compounds read low 0.939 | S. cerevisiae deletion strains, locus YNL248C, strain rpa49, active compounds read low 0.956 | S. cerevisiae deletion strains, locus YNL250W, strain rad50, active compounds read low 0.976 | S. cerevisiae deletion strains, locus YNL271C, strain bni1, active compounds read low 0.984 | S. cerevisiae deletion strains, locus YNL298W, strain CLA4, active compounds read low 0.993 | S. cerevisiae deletion strains, locus YNL307C, strain MCK1, active compounds read low 0.978 | S. cerevisiae deletion strains, locus YNL322C, strain KRE1 (second series), active compounds read low 0.957 | S. cerevisiae deletion strains, locus YNR049C, strain mso1, active compounds read low 0.977 | S. cerevisiae deletion strains, locus YNR052C, strain pop2, active compounds read low 0.97 | S. cerevisiae deletion strains, locus YOL012C, strain htz1 0.899 | S. cerevisiae deletion strains, locus YOL147C, strain pex11, active compounds read low 0.992 | S. cerevisiae deletion strains, locus YOR001W, strain rrp6, active compounds read low 1.01 | S. cerevisiae deletion strains, locus YOR061W, strain CKA2, active compounds read low 1 | S. cerevisiae deletion strains, locus YOR069W, strain VPS5, active compounds read low 1.01 | S. cerevisiae deletion strains, locus YOR070C, strain gyp1, active compounds read low 0.979 | S. cerevisiae deletion strains, locus YOR080W, strain dia2, active compounds read low 0.977 | S. cerevisiae deletion strains, locus YOR083W, strain WHI5, active compounds read low 0.962 | S. cerevisiae deletion strains, locus YOR106W, strain vam3, active compounds read low 0.975 | S. cerevisiae deletion strains, locus YOR136W, strain idh2, active compounds read low 0.989 | S. cerevisiae deletion strains, locus YOR144C, strain elg1, active compounds read low 0.996 | S. cerevisiae deletion strains, locus YOR184W, strain ser1, active compounds read low 0.974 | S. cerevisiae deletion strains, locus YOR231W, strain MKK1, active compounds read low 0.992 | S. cerevisiae deletion strains, locus YOR265W, strain rbl2, active compounds read low 0.986 | S. cerevisiae deletion strains, locus YOR270C, strain vph1, active compounds read low 0.944 | S. cerevisiae deletion strains, locus YOR290C, strain snf2, active compounds read low 0.948 | S. cerevisiae deletion strains, locus YOR316C, strain cot1, active compounds read low 0.996 | S. cerevisiae deletion strains, locus YPL051W, strain arl3, active compounds read low 0.985 | S. cerevisiae deletion strains, locus YPL078C, strain atp4, active compounds read low 0.97 | S. cerevisiae deletion strains, locus YPL106C, strain sse1, active compounds read low 0.969 | S. cerevisiae deletion strains, locus YPL240C, strain hsp82, active compounds read low 0.983 | S. cerevisiae deletion strains, locus YPL256C, strain CLN2, active compounds read low 0.994 | S. cerevisiae deletion strains, locus YPR119W, strain clb2, active compounds read low 1 | S. cerevisiae deletion strains, locus YPR141C, strain kar3, active compounds read low 1 | S. cerevisiae deletion strains, locus YPR163C, strain tif3, active compounds read low 0.984 | S. cerevisiae deletion strains, locus YPR167C, strain met16, active compounds read low 0.983 | S. cerevisiae deletion strains, strain wtn01, active compounds read low 0.969 | S. cerevisiae strains, strain wild type, active compounds read low 0.981
